OTUD3 block: human OTUD3 deubiquitinase inhibition; Q5T2D3; purified OTUD3, Ub-rhodamine fluorescence, 2 h; inhibition, % at 25 µM; 0.7% of 47,000 active; AID 1645858
USP30 block: blocks human USP30 ubiquitin-rhodamine cleavage | 5.3% of 47,000 active | purified USP30, Ub-rhodamine cleavage fluorescence | inhibition, % at 25 µM | AID 1645860 | Q70CQ3
USP28 block: human USP28 deubiquitinase inhibition | purified USP28, Ub-rhodamine cleavage fluorescence, 30 min | inhibition, % at 25 µM | 3% of 47,000 active | Q96RU2 | AID 1645857
USP17 block: blocks human USP17 ubiquitin-rhodamine cleavage; A8MUK1; purified USP17, Ub-rhodamine cleavage fluorescence, 3 h; inhibition, % at 50 µM; 6.5% of 47,000 active
Target sequence (A8MUK1 whole entry, looked up): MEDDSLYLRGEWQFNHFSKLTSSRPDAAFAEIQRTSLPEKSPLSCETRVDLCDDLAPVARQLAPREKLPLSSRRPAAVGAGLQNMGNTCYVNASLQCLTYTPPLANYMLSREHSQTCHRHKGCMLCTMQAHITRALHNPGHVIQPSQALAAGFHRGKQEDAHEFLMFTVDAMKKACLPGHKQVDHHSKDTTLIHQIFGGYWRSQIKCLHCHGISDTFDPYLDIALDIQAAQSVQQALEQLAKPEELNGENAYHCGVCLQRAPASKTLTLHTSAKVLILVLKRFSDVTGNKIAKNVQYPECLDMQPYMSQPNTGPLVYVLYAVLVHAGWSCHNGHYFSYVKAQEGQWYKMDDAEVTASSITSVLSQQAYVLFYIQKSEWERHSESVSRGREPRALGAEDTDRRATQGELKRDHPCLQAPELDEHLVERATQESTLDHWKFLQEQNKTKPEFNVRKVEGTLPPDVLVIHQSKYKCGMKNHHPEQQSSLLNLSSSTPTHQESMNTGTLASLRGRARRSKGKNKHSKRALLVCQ
Starred values were filed as active, the others as inactive; i = inactive; / = not tested or not shown. Only some compounds are listed: those with a hit (about 11% of all), similar ones and a draw of the others. Cut-off read from the data, not from the text of the source: active = inhibition above about 30%; inactive = the rest.

SMILES	OTUD3 block	USP30 block	USP28 block	USP17 block
CCc1ccc(NC(=O)N2C[C@H]3C[C@H](C(=O)NC(C)C)[C@@H](C2)O3)cc1	10	12	9	8
O=c1c2c(nc3nc(C(c4ccccc4)c4ccccc4)[nH]n13)CCC2	9	17	8	14
C[C@]12C(=O)N(c3ccc(C(=O)NCc4ccc(F)cc4)cc3)C(=O)N1CCc1c2[nH]c2ccccc12	16	52*	15	35*
CCc1nc(=O)c2ccccc2n1C1=CCN(C(=O)c2cccnc2)CC1	10	29	6	21
O=C(Nc1cc(C(F)(F)F)ccc1Oc1ccccc1Cc1ccccc1)c1ccco1	3	0	3	3
Cc1cc(Cl)ccc1OCC(=O)Nc1ncccc1C	-12	-3	-4	-3
COc1ccc(COC(=O)C2=C(C)NC(=O)CC2c2cccc([N+](=O)[O-])c2)cc1 (centres undefined)	2	20	86*	-5
CCOC(=O)c1cc(OCC(=O)Nc2ccccc2)c2cc(Cl)ccc2n1	-2	-5	-6	40*
CCOc1ccccc1-c1nn2c(-c3cccnc3)nnc2s1	-6	-2	-1	0
Cc1ccc(CNC(=O)[C@H](C)N2C(=O)N3CCc4c([nH]c5ccccc45)[C@@]3(C)C2=O)cc1	-11	-4	-20	-15
COc1ccc(OC)c(N(CC(=O)NC2CCCCC2)C(=O)CCC(=O)Nc2ccccn2)c1	-7	30*	3	9
O=C(c1ccccc1)N1CCc2nc(C(=O)N3CCCCC3)sc2CC1	-1	-6	-4	-12
CN1CCN(C(=O)c2n[nH]c3c2CN(Cc2cccc(C#N)c2)C3)CC1	9	6	12	-26
COc1cc(NC(=O)CSc2nnc(-c3cc4ccccc4n3C)o2)cc(OC)c1	20	49*	15	20
CC1Cc2nc3ccccc3n2CCN1Cc1ccc(S(C)(=O)=O)cc1 (centres undefined)	1	-4	-8	-1
O=C(NCCCN1CCc2ccccc2C1)c1cc2c(s1)CS(=O)(=O)C2	-16	-26	41*	62*
COc1ccc(NC(=O)CN2C(=O)c3ccccc3Sc3ccc(C(=O)N4CCCC4)cc32)cc1OC	16	24	14	55*
Cc1ccc(NS(=O)(=O)c2cc(NC(=O)CCOc3ccccc3C)ccc2C)c(C)c1	4	28	12	17
COc1cccc(-c2cn3ccn(-c4ccccc4)c(=O)c3n2)c1	-13	-24	-23	28
Cc1ccc(NC(=O)c2cc(-c3ccncc3)n[nH]2)c(Cl)c1	0	83*	60*	64*
Cc1ccccc1NC(=O)Cc1nnc2c(-c3nc(C4CC4)no3)cccn12	15	-6	-3	-5
CC1CCN(S(=O)(=O)c2ccc3[nH]cc(C(=O)N(Cc4ccco4)CC4CCCO4)c(=O)c3c2)CC1 (centres undefined)	0	1	9	-3
O=C(CCc1nnc2n(Cc3ccccc3Cl)c(=O)c3ccccc3n12)NCc1ccccn1	13	65*	36*	45*
Cn1c(NC(=O)c2cccc(Br)c2)c(-c2ccc(Cl)cc2)c(=O)c2ccccc21	-8	-37	-24	41*
O=C1CCc2cc(S(=O)(=O)Nc3ccc4cn[nH]c4c3)ccc2N1	-7	-33	-14	-12
SMILES	OTUD3 block	USP30 block	USP28 block	USP17 block
COC(=O)c1sc2ccccc2c1NC(=O)c1ccc(Br)s1	12	19	14	70*
CCCCC/C=C/C=C/C(=O)OC1C(O)CC(c2ccc3c(c2O)C(=O)c2c(O)cc4cc(C)cc(O)c4c2C3=O)OC1C (centres undefined)	25	26	36*	88*
O=C(CCCC(=O)c1ccccc1)Nc1ccc(F)cc1	-4	0	14	56*
O=C(N[C@H]1C[C@H]2CN(Cc3ccccc3)c3ccccc3CN2C1)c1cccs1	-173	i	-145	-150
COc1ccc(NC(=O)Cn2c(=O)n(C3CCCC3)c(=O)c3cc(OC)c(OC)cc32)cc1OC	24	17	14	39*
Cc1ccc(-n2nc(C)c3c2NC(=O)CC3C(=O)c2cc3ccccc3o2)cc1C (centres undefined)	-4	-10	0	74*
CCn1cc(-c2cc(C(=O)N3CCC[C@@]4(C)[C@@H]3CCCN4C(C)=O)on2)cn1	11	18	6	8
CC1=C(CO)C(=O)O[C@@H]([C@@H](C)[C@H]2CC[C@H]3[C@@H]4C[C@H]5O[C@]56[C@@H](O)C=CC(=O)[C@]6(C)[C@H]4CC[C@]23C)C1	5	83*	44*	72*
O=C(Nc1ccccn1)N1C[C@@H]2c3nccn3-c3ccccc3[C@@H]2C1	13	34*	9	14
COc1ccc(CCNC(=O)Cn2c(=O)n(CCCCC(=O)NCc3ccc4c(c3)OCO4)c(=O)c3ccccc32)cc1OC	0	22	0	28
O=C(NC1CCN(Cc2ccccc2)CC1)c1ccc(Cn2c(=O)c3ccccc3n(Cc3ccccc3F)c2=O)cc1	10	34*	13	16
O=C(CC1C(=O)N(Cc2ccccc2)c2nc3ccccc3n21)NCCc1ccccc1 (centres undefined)	16	60*	10	22
CNc1cc(C)nc(C2CN(C(=O)c3noc4c3CCCC4)CCO2)c1 (centres undefined)	6	28	3	2
O=C(/C=C/c1c(F)cccc1Cl)NCc1ccccn1	-5	-64	-10	-21
CS(=O)(=O)NC1CCCN(C(=O)Nc2cccc3ccccc23)C1 (centres undefined)	11	12	11	87*
CC(C)c1noc(-c2ccc(OCC(=O)N3CCN(c4ccccc4F)CC3)cc2)n1	1	0	-2	4
O=C(Nc1cc(S(=O)(=O)N2CCOCC2)ccc1N1CCOCC1)c1cc2c(s1)CCCC2	7	30*	8	16
CN(C)c1ccc(C2CC(c3c(O)n(C)c(=O)[nH]c3=O)=Nc3ccccc3S2)cc1 (centres undefined)	15	24	51*	65*
COc1ccc2c(c1)C/C(=C/c1ccc(OC)cc1OC)CC2=O	4	14	4	12
Cc1ccc(C)c(NC(=O)CCc2c(C)nn(-c3cc(N4CCCC4)ncn3)c2C)c1	24	28	12	22
CC(C)CCN1Cc2c(C(=O)N3CCC(N(C)C)C3)ncn2-c2ccccc2S1(=O)=O (centres undefined)	6	1	8	-12
CN(C)S(=O)(=O)c1cccc(NC(=O)c2ccc(N3CCCC3=O)cc2)c1	14	32*	44*	48*
COc1ccc(Cn2nnc(C(=O)N3CCSCC3)c2-n2cccc2)cc1	4	-41	20	33*
O=C(COc1ccc(N2CC(C(=O)NCc3ccc4c(c3)OCO4)CC2=O)cc1)Nc1ccc(Cl)cc1 (centres undefined)	10	15	5	36*
Cc1cccc(C(=O)OCC(=O)Nc2ccc(N3CCOCC3)cc2)c1O	8	9	4	32*
CCCCC(C)/C=C(C)/C=C(\C)C(N)=O (centres undefined)	14	32*	29	27
Cc1cc(=O)[nH]c(C2CCCN2C(=O)c2ccccn2)n1 (centres undefined)	6	/	/	15
CS(=O)(=O)N1CCCN(c2nc3cc(Cl)ccc3n3cccc23)CC1	-221	i	-303	-151
CCc1nc2c(NS(=O)(=O)c3ccc(F)cc3)cccn2n1	-40	-167	-54	-41
COc1ccc(NC(=O)Cn2c(CS(=O)(=O)c3ccc(C)cc3)nc3ccccc32)cc1	6	51*	2	24

Screening data: PubChem BioAssay, Buhrlage Lab, Dana-Farber Cancer Institute and Novartis Institutes for BioMedical Research (Cambridge, Mass)
